tested on: LXRb:RXRa (NR concentration 270 nM, RXRa partner concentration 90 nM); experiment: PBM binding z-score (relative to random genomic background probes); higher = stronger binding; sequences stand for … in GC…GCGATTGACAGCGTAGAATGAAGG
In short: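 Random background probes are the reference for binding z-scores. These scores derive from regression-normalized fluorescence on custom Agilent 4×180K protein-binding microarrays incubated 1 h with ligand-free nuclear receptor dimers. Binding was detected with antibodies against each partner (one per run).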

**Q.** ATCTCTAGGTAAATGTTCAGTGAATCCCGAGGAT was tested. Which PBM binding z-score did it give?
**A.** -0.389

**Q.** AGTCAAAGTTCAGGACGAGGTAAAGTAAAGCACG was tested. Which PBM binding z-score did it give?
**A.** 1.9

**Q.** For CCTACTGGGCCAAAGGTCATAGATTCCAATGCTC, which PBM binding z-score is on record?
**A.** 4.47

**Q.** How did the PBM binding z-score turn out when AGTAAAAGTTCACTAGGTAACGTAAGATTCAGCT was run?
**A.** 2.6

**Q.** For GCTTCCGGGTCAAAGGTTATAGCATGAATAGAAT, which PBM binding z-score is on record?
**A.** 5.76

**Q.** For CAAACTAGGTCACGAAAGGTCAAAATCGAATGAC, which PBM binding z-score is on record?
**A.** 7.37

**Q.** How did the PBM binding z-score turn out when CGAACTAGGTCAAAGGACACTGAAAGGCGACGTA was run?
**A.** 2.15

**Q.** For GGAACGGGGGCATTCGAGTTGATAGCATGGCGAT, which PBM binding z-score is on record?
**A.** 4.98

**Q.** For ACTAGGAGGACAAAGGTCAGAGCTACGCCAGTGA, which PBM binding z-score is on record?
**A.** 3.58

**Q.** How did the PBM binding z-score turn out when TATACTGGGTCAAAGGCCAGAGTACGAATGTCGA was run?
**A.** 2.81

**Q.** With CAAACTAGGTCAAGGTCAAATTCGGTTTGTGCCA as the sequence, how does the PBM binding z-score read?
**A.** 5.06

**Q.** AGTCAAAGTTCACTAGGCAACGTAAGATTCAGCT was tested. Which PBM binding z-score did it give?
**A.** 2.89

**Q.** For CGTCCAAGGTCAATGTTAGGTCAGTGAAAGCATT, which PBM binding z-score is on record?
**A.** 4.38

**Q.** Which PBM binding z-score does the source give for CGTCCAAGGTCAGAGAGGTCAGTGTATGCCGAGT here?
**A.** 4.4

**Q.** For ACTAGCAGGCCAAAGGTCACTCAAGATTAGTCCG, which PBM binding z-score is on record?
**A.** 4.8

**Q.** For GATACAGGGTGAGCTAGAGGCCAGAGTATGGAAA, which PBM binding z-score is on record?
**A.** -0.678

**Q.** Which PBM binding z-score does the source give for CAAACTAGGTCAAAGGTCAACGTCGAGCCAACCA here?
**A.** 7.01

**Q.** Which PBM binding z-score does the source give for CGGACTGGGGCAAAGGTTACCATACTCAGTACGA here?
**A.** 2.34

**Q.** Which PBM binding z-score does the source give for GCATACGGGTCAAAGGTTATAGCATGAATAGAAT here?
**A.** 5.74

**Q.** For ACTAGCAGGTCAAGGGTCACTCAAGATTAGTCCG, which PBM binding z-score is on record?
**A.** 4.88

**Q.** For CAAACTAGGTCACGAGGTCAAAGTCCGCTTCCCG, which PBM binding z-score is on record?
**A.** 5.41

**Q.** With TCATATAGGTTAAGGTGAAAGTCGAACGATATGA as the sequence, how does the PBM binding z-score read?
**A.** 1.55

**Q.** With CTAACTAGGTCACGAAAGGTCAAAGTCGAATGAC as the sequence, how does the PBM binding z-score read?
**A.** 7.44

**Q.** For CCTGCTAGGACAATGGTCAGCTAAAGCAGCTCGC, which PBM binding z-score is on record?
**A.** -0.869

**Q.** Which PBM binding z-score does the source give for CAAACTAGGTCAAAGGTCAAGGTCGAGCCAACCA here?
**A.** 6.8

**Q.** For GATACAGGGTCAAGGCCAGAATACGCGTATTGAT, which PBM binding z-score is on record?
**A.** 4.25

**Q.** Which PBM binding z-score does the source give for CGAACTAGGTCAGAGCAGGACAGTGAAGGATGAT here?
**A.** 0.261

**Q.** With CAAACTAGGTCAAAGGTCAAAGACGAGCCAACCA as the sequence, how does the PBM binding z-score read?
**A.** 7.3

**Q.** ATCTCTAGGTGAAAGTTCAGTGAATCCCGAGGAT was tested. Which PBM binding z-score did it give?
**A.** 1.43

**Q.** CAAACTAGGTCACAGAGGTCAAAGTTCGTGCGTA was tested. Which PBM binding z-score did it give?
**A.** 6.7

**Q.** Which PBM binding z-score does the source give for CCTTACGGGTCTAGGTTATAGCACGGGTGGTACG here?
**A.** -0.517

**Q.** Which PBM binding z-score does the source give for TCTTGTAGATCAAAGGTCAAGAAAGCCGAAGCCT here?
**A.** 5.03

**Q.** Which PBM binding z-score does the source give for ATATGTAGGTCAGGGTCATTCAGAAAGTAGGGAA here?
**A.** 5.11

**Q.** AGTCAAAGTTCATCTGGGTAACGTAAGATATGCT was tested. Which PBM binding z-score did it give?
**A.** 4.05

**Q.** For TTACCAAGGTAAAAGGTCGTTGATGCACGCCTTG, which PBM binding z-score is on record?
**A.** 2.25

**Q.** How did the PBM binding z-score turn out when ACTAGAAGGCCAAGGGTCACTCAAGATTAGTCCG was run?
**A.** 3.25

**Q.** For GATACAGGGTCAGCTAGAGGTCAGAGTATGGAAA, which PBM binding z-score is on record?
**A.** 4.98

**Q.** With TCATATAGGTAATAAAGGTGAAAGTCGGCATCTA as the sequence, how does the PBM binding z-score read?
**A.** 1.79

**Q.** How did the PBM binding z-score turn out when TCTTGTAGATCAAAGCTTAAGAAAGCCGAAGCCT was run?
**A.** -0.365

Reference: the supplement of paper PMC6555819
